Source: the supplement of paper PMC10646978
± gives the standard deviation.

Assays:
Settings in all cases: modulator concentration 10 µM
[1] = test system: RAW-Dual (murine macrophage reporter line); test: NF-kB reporter (SEAP) activity fold change vs agonist alone; higher = enhanced NF-kB activity
In short: (§1)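 RAW-Dual murine macrophage reporter cells were plated at 50 000 per well in 384-well plates, pin-transferred compound to 10 μM final, and pre-incubated for 1 hour at 37 °C before a PRR agonist was added and the cells incubated overnight. NF-κB activity was read from supernatant SEAP with QUANTI-Blue at 620 nm absorbance, and IRF activity from Lucia luciferase with QUANTI-Luc by luminescence. Each signal was expressed as fold change by dividing by the mean agonist-only control on the same plate. Two replicate plates were averaged, with errors obtained by propagation.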

[2] = test system: RAW-Dual (murine macrophage reporter line); test: IRF reporter (Lucia luciferase) activity fold change vs agonist alone; higher = enhanced IRF activity
In short: as §1

[3] = test system: RAW-Dual (murine macrophage reporter line); test: viability score (confluency relative to resting cells, overnight) (fraction); higher = more viable, active = viable (0.7 or more)
In short: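 Two confluency masks, generated with IncuCyte software over all imaged wells, were applied to IncuCyte images of RAW-Dual macrophages. The cells, in 384-well plates, had been exposed overnight to 10 μM final compound. The viability score is confluency as a fraction of resting cells, and a compound met the cutoff only with both masks above 70% of resting cells.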

[4] = agonist: CpG ODN 1826 0.5 ug/mL

Row | Structure (SMILES) | NF-kB reporter [1, 4] | NF-kB reporter ([1]; agonist: LPS 0.1 ug/mL) | NF-kB reporter ([1]; agonist: MPLA […]) | IRF reporter ([2]; agonist: 3'3'-cGAMP 10 ug/mL) | IRF reporter ([2]; agonist: LPS 0.1 ug/mL) | IRF reporter ([2]; agonist: MPLA […]) | viability score [3]
1 | CC1CCc2c(N3CCC(O)CC3)c(F)cc3c(=O)c(C(=O)O)cn1c23 (configuration not stated) | 0.975 ± 0.091 | 0.889 ± 0.051 | 0.992 ± 0.051 | 1.03 ± 0.077 | 0.897 ± 0.046 | 0.946 ± 0.11 | 0.995 (active)
2 | CNCCC(Oc1ccc(C(F)(F)F)cc1)c1ccccc1.Cl (configuration not stated) | 0.766 ± 0.072 | 0.848 ± 0.087 | 1.33 ± 0.19 | 1.04 ± 0.13 | 0.972 ± 0.056 | 0.9 ± 0.19 | 0.379 (inactive)
3 | CCCCOc1ccc(C(=O)Nc2cc(-c3nc4ccccc4o3)ccc2OC)cc1 | 1.08 ± 0.066 | 1.08 ± 0.089 | 0.965 ± 0.025 | 0.965 ± 0.042 | 1.06 ± 0.049 | 1.02 ± 0.098 | 1 (active)
4 | COc1ccc(CNC(=O)c2cnc3n(c2=O)CCS3)cc1 | 1.21 ± 0.29 | 1.04 ± 0.055 | 2.54 ± 1.4 | 0.934 ± 0.038 | 1.1 ± 0.15 | 1.25 ± 0.19 | 1 (active)
5 | COC(=O)c1ccc(-n2nnnc2SCC(=O)Nc2ccc(C)c(C)c2)cc1 | 0.529 ± 0.32 | 0.897 ± 0.057 | 0.98 ± 0.085 | 0.849 ± 0.063 | 1.14 ± 0.077 | 1.19 ± 0.15 | 1.02 (active)
6 | O=C1CN(CCC2=CCCCC2)C2CS(=O)(=O)CC2N1c1ccc(Cl)cc1 (configuration not stated) | 1.01 ± 0.12 | 1.07 ± 0.089 | 0.849 ± 0.071 | 0.786 ± 0.051 | 0.892 ± 0.078 | 1 ± 0.13 | 1.01 (active)
7 | CCCOc1cccc(C(=O)Nc2cccc(S(N)(=O)=O)c2)c1 | 1.11 ± 0.13 | 0.97 ± 0.057 | 0.945 ± 0.058 | 0.918 ± 0.039 | 1.39 ± 0.14 | 1.05 ± 0.27 | 1 (active)
8 | OC(C(=NN=C(c1ccccc1)C(O)c1ccccc1)c1ccccc1)c1ccccc1 (configuration not stated) | 0.662 ± 0.072 | 1.14 ± 0.072 | 1.03 ± 0.063 | 1.14 ± 0.038 | 1.48 ± 0.11 | 1.45 ± 0.19 | 0.974 (active)
9 | CC1(C)C(=O)C2CC3(O)C4=CC(=O)OC(c5ccoc5)C4(C)CCC3C(C)(C2=O)C1CC(=O)O (configuration not stated) | 0.99 ± 0.056 | 1.04 ± 0.064 | 1.01 ± 0.081 | 0.997 ± 0.035 | 1.51 ± 0.13 | 1.25 ± 0.14 | 0.996 (active)
10 | COc1ccc(C=NNC(=O)CSc2nnc(-c3ccncc3)n2-c2ccccc2)cc1OC | 1.05 ± 0.12 | 1 ± 0.1 | 0.962 ± 0.034 | 0.954 ± 0.05 | 1.04 ± 0.07 | 1.01 ± 0.12 | 0.998 (active)
11 | Cc1cc(CCNS(=O)(=O)c2cccc(C(F)(F)F)c2)nn1C | 0.898 ± 0.068 | 0.995 ± 0.1 | 0.988 ± 0.06 | 0.96 ± 0.06 | 0.961 ± 0.097 | 1 ± 0.23 | 1 (active)
12 | O=C(CCn1c(=O)oc2ccccc21)Nc1ccncc1 | 1.17 ± 0.068 | 1.04 ± 0.079 | 1.01 ± 0.033 | 0.996 ± 0.16 | 0.932 ± 0.045 | 0.949 ± 0.14 | 1 (active)
13 | CCOc1ccccc1OCCOCCOc1ccc(Br)cc1Cl | 0.905 ± 0.051 | 0.9 ± 0.13 | 1.22 ± 0.044 | 0.876 ± 0.034 | 0.979 ± 0.088 | 1.02 ± 0.12 | 0.992 (active)
14 | CN(C)C(CNC(=O)NCc1ccc(Cl)cc1)c1ccc2c(c1)CCO2 (configuration not stated) | 0.616 ± 0.1 | 1.17 ± 0.091 | 0.937 ± 0.1 | 0.854 ± 0.026 | 1.2 ± 0.23 | 1.4 ± 0.14 | 1 (active)
15 | Cc1cccc(NC(=O)Cc2nnc(NC(=O)Nc3ccc(F)cc3)s2)c1 | 1.02 ± 0.11 | 1.03 ± 0.059 | 0.917 ± 0.055 | 1 ± 0.051 | 1.53 ± 0.12 | 1.11 ± 0.15 | 1.01 (active)
16 | Brc1ccc(-c2cc(-c3ccccc3)nc(N3CCCCC3)n2)cc1 | 0.951 ± 0.2 | 1.1 ± 0.092 | 1 ± 0.079 | 0.859 ± 0.03 | 1.17 ± 0.11 | 1.33 ± 0.15 | 1 (active)
17 | COc1cccc(-c2cc(C(=O)N3CCC(Oc4cc(C)n(C)c(=O)c4)CC3)n(C)n2)c1 | 1.01 ± 0.11 | 0.994 ± 0.1 | 0.983 ± 0.06 | 0.991 ± 0.059 | 0.964 ± 0.066 | 0.938 ± 0.085 | 1 (active)
18 | COc1ccc(C(C)=NNC(=O)Nc2ccccc2)c(OC)c1 | 0.92 ± 0.083 | 0.865 ± 0.092 | 0.932 ± 0.088 | 1.02 ± 0.063 | 1.26 ± 0.2 | 1.4 ± 0.27 | 1.01 (active)
19 | COC(=O)C1=CN(C2CC2)C=C(C(=O)OC)C1c1ccccc1Cl | 1.12 ± 0.1 | 0.722 ± 0.07 | 1.1 ± 0.052 | 0.945 ± 0.11 | 0.905 ± 0.039 | 1.06 ± 0.17 | 1 (active)
20 | CCc1ccc(CCOc2ccc(CC3SC(=O)NC3=O)cc2)nc1.Cl (configuration not stated) | 1.34 ± 0.27 | 1.04 ± 0.12 | 0.983 ± 0.062 | 0.736 ± 0.028 | 1.22 ± 0.18 | 1.19 ± 0.097 | 0.997 (active)
21 | CC(=O)Nc1ccc(S(=O)(=O)N2CCC(Oc3cc(C)nc(C)n3)C2)cc1 (configuration not stated) | 0.919 ± 0.039 | 0.923 ± 0.098 | 1.04 ± 0.092 | 0.998 ± 0.08 | 0.936 ± 0.12 | 0.983 ± 0.32 | 0.97 (active)
22 | O=C(CCN1C(=O)c2cccc([N+](=O)[O-])c2C1=O)Nc1ccc(F)cc1 | 1.01 ± 0.13 | 1.02 ± 0.069 | 1.02 ± 0.035 | 0.875 ± 0.082 | 0.958 ± 0.099 | 1.07 ± 0.23 | 1 (active)
23 | CN(C)CCNC(=S)NC(=O)C12CCC3CC(CC(C3)C1)C2 | 0.978 ± 0.1 | 1 ± 0.094 | 0.982 ± 0.062 | 0.994 ± 0.033 | 1.5 ± 0.17 | 1.07 ± 0.068 | 1.01 (active)
24 | N=C(N)c1ccc(OCCCCCOc2ccc(C(=N)N)cc2)cc1.O=S(=O)(O)CCO.O=S(=O)(O)CCO | 0.243 ± 0.017 | 0.46 ± 0.037 | 0.492 ± 0.027 | 0.715 ± 0.079 | 1.18 ± 0.2 | 0.788 ± 0.16 | 0.305 (inactive)
25 | CC1(C)OC[C@@H](COC(=O)CCc2ccc(OC[C@@H](O)CNCCNC(=O)N3CCOCC3)cc2)O1.Cl | 1.05 ± 0.079 | 0.966 ± 0.072 | 0.987 ± 0.023 | 0.985 ± 0.098 | 0.97 ± 0.11 | 0.832 ± 0.2 | 1 (active)
26 | COc1ccc(OC)c(-c2csc(NC(=O)Cc3ccc(F)cc3)n2)c1 | 0.902 ± 0.097 | 0.944 ± 0.069 | 1.12 ± 0.1 | 1.1 ± 0.078 | 1.2 ± 0.18 | 1.38 ± 0.36 | 0.998 (active)
